Assay results from PubChem BioAssay.
Activity calls are given as the source filed them. Unless noted, the rule behind the calls is not given here.

Key:
[1] = A549 cell viability effects, profiling panel, calcein-AM fluorescence, 48 h, basal (AID 1162); settings: higher = more signal; note: test concentration not given here
[2] = adipocyte viability effects, profiling panel, cell-based, 3T3-L1 adipocytes, calcein-AM fluorescence, 48 h, basal (AID 1163); settings: 3T3-L1 adipocytes viability, higher = more signal; note: test concentration not given here
[3] = HepG2 cell viability effects, profiling panel, calcein-AM fluorescence, 48 h, basal (AID 1164); settings: higher = more signal; note: test concentration not given here
[4] = MM1S cell viability effects, profiling panel, calcein-AM fluorescence, 48 h, basal (AID 1165); settings: higher = more signal;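 note: viability of MM1S multiple myeloma cells under basal unstimulated conditions; test concentration not given here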
[5] = basal RPMI8226 viability, no added stimulus, profiling panel, cell-based, calcein-AM fluorescence, 48 h, PK04 Diversity Set (AID 1166); settings: RPMI8226 myeloma viability, higher = more signal;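 note: cells grown under basal conditions without added stimulus; test concentration not given here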
[6] = basal HepG2 mitochondrial membrane potential changes, profiling panel, cell-based, JC-1 fluorescence, 24 h, 100 nL compound (AID 1167); settings: higher = more signal; note: test concentration not given here
[7] = basal 3T3-L1 adipocyte mitochondrial potential changes, profiling panel, cell-based, JC-1 fluorescence, 3T3-L1 adipocytes, 24 h, 100 nL compound (AID 1168); settings: JC-1 mitochondrial fluorescence, higher = more signal, called active from +8 up or from −8 down; note: test concentration not given here
[8] = basal RPMI8226 mitochondrial membrane potential changes, profiling panel, cell-based, JC-1 fluorescence, 24 h, 100 nL compound (AID 1169); settings: RPMI8226 myeloma, JC-1 mitochondrial potential fluorescence, higher = more signal; note: test concentration not given here
[9] = basal MM1S mitochondrial membrane potential changes, profiling panel, cell-based, JC-1 fluorescence, 24 h, 100 nL compound (AID 1170); settings: higher = more signal; note: test concentration not given here
[10] = A549 lung cancer cell viability effects, profiling panel, resazurin fluorescence, 24 h, PK04 Diversity Set (AID 1171); settings: higher = more signal, called active from +8 up or from −8 down; note: test concentration not given here
[11] = HepG2 liver cancer cell viability effects, profiling panel, resazurin fluorescence, 24 h, PK04 Diversity Set (AID 1172); settings: higher = more signal; note: test concentration not given here
[12] = basal S. cerevisiae growth modulation, no modifier, primary screen, OD600, strain BY4716, 24 h, basal condition (AID 1173); settings: OD600, 24 h, higher = more signal, called active from +8 up or from −8 down
[13] = MM1S myeloma cell viability, profiling panel, resazurin fluorescence, basal, 24 h, PK04 Diversity Set (AID 1174); settings: higher = more signal, called active from +8 up or from −8 down;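 note: MM1S multiple myeloma cell line; test concentration not given here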
[14] = target: Dihydroorotate dehydrogenase (quinone), mitochondrial (Plasmodium falciparum (isolate 3D7)) (UniProt Q08210); assay: PfDHODH enzyme inhibitors, primary screen, biochemical, C-terminal His tag, absorbance 600 nm (AID 1175); settings: DCIP absorbance 600 nm, higher = more signal, called active from +8 up or from −8 down;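 note: recombinant parasite enzyme with a five histidine tag at its C terminus; test concentration not given here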
Chain of Dihydroorotate dehydrogenase (quinone), mitochondrial (Plasmodium falciparum (isolate 3D7)) (Q08210 whole entry, looked up): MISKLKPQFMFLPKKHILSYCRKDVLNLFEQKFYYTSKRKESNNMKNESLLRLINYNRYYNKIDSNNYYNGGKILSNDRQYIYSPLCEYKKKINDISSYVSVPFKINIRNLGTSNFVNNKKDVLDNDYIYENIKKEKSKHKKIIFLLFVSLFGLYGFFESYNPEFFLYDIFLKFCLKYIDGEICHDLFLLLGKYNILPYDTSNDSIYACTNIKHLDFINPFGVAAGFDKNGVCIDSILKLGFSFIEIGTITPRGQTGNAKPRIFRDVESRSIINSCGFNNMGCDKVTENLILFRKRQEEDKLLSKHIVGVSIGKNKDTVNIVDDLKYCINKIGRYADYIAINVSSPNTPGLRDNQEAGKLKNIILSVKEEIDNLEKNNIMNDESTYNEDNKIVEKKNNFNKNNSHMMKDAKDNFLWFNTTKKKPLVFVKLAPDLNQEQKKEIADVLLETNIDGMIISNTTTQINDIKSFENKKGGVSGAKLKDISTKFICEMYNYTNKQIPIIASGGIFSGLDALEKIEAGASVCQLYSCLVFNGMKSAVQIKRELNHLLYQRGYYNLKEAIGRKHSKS

[15] = P. aeruginosa biofilm formation inhibitors, primary screen, strain PAO1, LB-PBS medium, absorbance 600 nm (AID 1176); note: test concentration not given here; settings: P. aeruginosa PAO1 growth/biofilm, A600, 12 h; higher = more signal
[16] = S. cerevisiae RM11-1a growth modifiers, primary screen, strain RM11-1a, OD600, basal, 24 h (AID 1177); settings: OD600, 24 h, higher = more signal, called active from +8 up or from −8 down;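 note: cultures grown under basal conditions with no added stressor; test concentration not given here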
[17] = E. coli acrAB mutant growth effects, primary screen, E. coli filamentation inducers, strain DRC39, OD650, 24 h (AID 1178); settings: higher = more signal, called active from +8 up or from −8 down;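 note: growth measured as culture turbidity by optical density at 650 nm; test concentration not given here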
[18] = E. coli acrAB mutant growth effects, primary screen, E. coli filamentation inducers, strain DRC39, OD650, 48 h (AID 1179);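 note: screen aims at cell division blockers that make cells filament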; settings: E. coli DRC39 delta-acrAB growth, higher = more signal, called active from +8 up or from −8 down
[19] = RPMI8226 myeloma cell viability, profiling panel, resazurin fluorescence, basal, 24 h, PK04 Diversity Set (AID 1180); settings: higher = more signal;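 note: RPMI8826 multiple myeloma cell line at 5000 cells per well; test concentration not given here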
[20] = target: E3 ubiquitin-protein ligase XIAP (Homo sapiens) (UniProt P98170); assay: XIAP binders, primary screen, biophysical, small-molecule microarray, fluorescence 635 nm (AID 1181); settings: small-molecule microarray binding, higher = more signal;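 note: score merges 667 nm emission and signal to noise over triplicate slides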
Chain of E3 ubiquitin-protein ligase XIAP (Homo sapiens) (P98170 whole entry, looked up): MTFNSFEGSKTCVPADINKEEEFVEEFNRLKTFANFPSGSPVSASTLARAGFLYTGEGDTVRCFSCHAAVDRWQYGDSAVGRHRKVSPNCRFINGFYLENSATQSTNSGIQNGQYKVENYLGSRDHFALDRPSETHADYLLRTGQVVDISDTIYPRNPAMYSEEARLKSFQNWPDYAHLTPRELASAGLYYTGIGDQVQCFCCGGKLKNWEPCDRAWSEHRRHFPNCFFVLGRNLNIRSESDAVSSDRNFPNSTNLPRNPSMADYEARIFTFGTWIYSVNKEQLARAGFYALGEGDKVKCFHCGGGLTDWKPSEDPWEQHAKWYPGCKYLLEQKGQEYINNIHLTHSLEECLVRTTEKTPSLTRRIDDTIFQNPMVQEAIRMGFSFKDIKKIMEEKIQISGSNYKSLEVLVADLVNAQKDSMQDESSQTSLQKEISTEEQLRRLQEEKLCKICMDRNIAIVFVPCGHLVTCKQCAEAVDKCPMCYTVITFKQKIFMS

Row | Compound | z-score [1] | z-score [2] | z-score [3] | z-score [4] | z-score [5] | z-score [6] | z-score [7] | z-score [8] | z-score [9] | z-score [10] | z-score [11] | z-score [12] | z-score [13] | composite z-score [14] | z-score [15] | z-score [16] | z-score [17] | z-score [18] | z-score [19] | composite z-score [20]
1 | Cc1ccc(S[C@]2(C(=O)NCC(C)C)CC(=O)N(Cc3ccccc3Cl)[C@@H]2c2ccc(CO)cc2)cc1 | 1.63 | 0.114 | -0.45 | -0.226 | 0.845 | -0.595 | -0.254 (inactive) | -0.492 | 0.767 | -0.0989 (inactive) | -0.0675 | -0.511 (inactive) | 0.196 (inactive) | -0.223 (inactive) | -0.205 (inactive) | 0.343 (inactive) | -0.115 (inactive) | -0.219 (inactive) | 0.405 | 0.012
2 | COc1cc2c(cc1O)C(C)N(Cc1cccc(OC(F)(F)F)c1)CC2 (stereo not given) | -0.762 | 0.815 | -1.51 | -2.34 | -2 | 0.0471 | -0.793 (inactive) | 0.0842 | -1.24 | 0.849 (inactive) | 0.177 | -0.713 (inactive) | -1.33 (inactive) | -1.44 (inactive) | -0.255 (inactive) | 0.279 (inactive) | 0.506 (inactive) | 0.324 (inactive) | -0.622 | 0.427
3 | COC(=O)[C@@]1(Cc2ccc(OC)cc2)[C@H]2c3cc(C(=O)N4CCCC4)n(Cc4ccccn4)c3C[C@H]2CN1C(=O)c1ccccc1 | -0.87 | 0.588 | -0.379 | -1.9 | -0.676 | 1.85 | -0.85 (inactive) | 0.556 | 0.208 | -0.823 (inactive) | -1.73 | 2.39 (inactive) | -1.07 (inactive) | 0.81 (inactive) | 0.743 (inactive) | 1.13 (inactive) | -0.564 (inactive) | 0.147 (inactive) | -2.2 | 0.0379
4 | CN(C)CCCCCCNC(=O)[C@H]1C[C@H]2C(=O)N[C@@H](CCCCN)C(=O)N2[C@H]1c1ccc(O)cc1 | -0.466 | 0.71 | 0.266 | -1.05 | -0.0908 | 0.758 | -0.935 (inactive) | -0.773 | 0.237 | 0.283 (inactive) | -0.807 | 0.293 (inactive) | -0.249 (inactive) | 1.31 (inactive) | 0.808 (inactive) | 0.0384 (inactive) | -0.108 (inactive) | 0.267 (inactive) | 0.263 | 2.64
5 | C=CC[C@@H](OC(=O)Nc1ccc(OC)cc1)c1ccc(O)c2ccccc12 | -0.28 | 0.316 | -2 | -2.96 | -4.3 | -3.28 | -1.55 (inactive) | -0.992 | -2.18 | -0.67 (inactive) | -1.07 | -16.6 (active) | -6.13 (inactive) | -7.4 (inactive) | 1.73 (inactive) | -20.3 (active) | 0.305 (inactive) | -0.473 (inactive) | -4.48 | 0.0413
6 | N[C@@H](Cc1ccccc1)Cn1cc(-c2ccccc2)nn1 | -0.192 | -0.711 | -0.0622 | -1.57 | -0.0672 | 1.18 | 0.399 (inactive) | -0.515 | 0.137 | 0.837 (inactive) | -0.473 | -2.26 (inactive) | -0.29 (inactive) | 1.11 (inactive) | 0.444 (inactive) | -0.519 (inactive) | 0.405 (inactive) | -0.679 (inactive) | -0.587 | -0.377
7 | COC(=O)c1ccc(C(O)C2C=CC3C(=O)N(c4ccccc4)C(=O)C3N2Nc2ccc(C#N)cc2)o1 (stereo not given) | 0.88 | 0.0728 | 2.04 | -0.182 | -1.52 | 0.822 | -0.559 (inactive) | 0.111 | -0.849 | 0.276 (inactive) | -0.407 | -0.959 (inactive) | -0.582 (inactive) | -0.847 (inactive) | 1.38 (inactive) | 0.0055 (inactive) | -1.52 (inactive) | -0.249 (inactive) | -0.357 | -0.22
8 | COc1c(C)cc(-c2cc3c(c(-c4ccc(Oc5ccccc5)cc4)n2)[Si](C(C)C)(C(C)C)OC3)cc1C | -0.342 | -0.616 | 0.285 | -0.66 | -0.11 | -1.3 | -0.528 (inactive) | 0.103 | 0.0963 | 0.624 (inactive) | -0.566 | 2.09 (inactive) | -0.391 (inactive) | 0.567 (inactive) | 1.18 (inactive) | 1.19 (inactive) | -0.227 (inactive) | -0.707 (inactive) | -0.155 | -0.187
